Source: PubChem BioAssay (NCI)
Compounds without any hit were thinned out: in the full panel of roughly 83,000, 20% have a hit.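 For each line, cells grew in 96-well plates with the test compound present at a single concentration for 48 hours.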 A number with no mark means an inactive call. Active and inactive are the calls of the source. How the source made its calls: active means growth percent below 10; inactive means the rest.

What was measured:
Assay in all cases: NCI-60 one-dose screen, 48 h (100 = growth as untreated, 0 = no growth, -100 = all killed)
Conditions in all cases: 10 µM
[1] = test system: DU-145 prostate
[2] = test system: K-562 leukemia
[3] = test system: MALME-3M melanoma
[4] = test system: MDA-MB-231 breast
[5] = test system: RXF 393 renal
[6] = test system: SF-268 CNS
[7] = test system: SF-295 CNS
[8] = test system: SF-539 CNS
[9] = test system: UACC-257 melanoma
[10] = test system: M14 melanoma
[11] = test system: HCT-15 colon
[12] = test system: HT29 colon
[13] = test system: SNB-75 CNS
[14] = test system: SNB-19 CNS
[15] = test system: U251 CNS
[16] = test system: PC-3 prostate
[17] = test system: SK-MEL-5 melanoma
[18] = test system: UACC-62 melanoma
[19] = test system: LOX IMVI melanoma
[20] = test system: SK-MEL-28 melanoma

Compound: O=C(NCCCNS(=O)(=O)c1ccc(Cl)cc1)Nc1ccc(-n2cc(-c3ccncc3)c(-c3ccc(Cl)c(O)c3)n2)cc1
- growth [1]: 46.6%
- growth [2]: 10.1%
- growth [3]: 37.6%
- growth [4]: -19.3% (active)
- growth [5]: 18.9%
- growth [6]: 49.1%
- growth [7]: 2.43% (active)
- growth [8]: 47.9%
- growth [9]: 33.7%
- growth [10]: 18.1%
- growth [11]: 36.1%
- growth [12]: 0.25% (active)
- growth [13]: 61.7%
- growth [14]: 51.1%
- growth [15]: 37.6%
- growth [16]: 17.3%
- growth [17]: 2.07% (active)
- growth [18]: 42.8%
- growth [19]: 24.1%
- growth [20]: 40.7%

Compound: CCCN1CN2C(=O)N3CN(CCC)CN4C(=S)N(C1)C2C34 (stereo not given)
- growth [1]: 101%
- growth [2]: 105%
- growth [3]: 112%
- growth [4]: 98.6%
- growth [5]: 132%
- growth [6]: 97.3%
- growth [7]: 94.2%
- growth [8]: 95.3%
- growth [9]: 92.9%
- growth [10]: 94.5%
- growth [11]: 98.2%
- growth [12]: 99.5%
- growth [13]: 81%
- growth [14]: 101%
- growth [15]: 97.3%
- growth [16]: 91.5%
- growth [17]: 107%
- growth [18]: 98%
- growth [19]: 103%
- growth [20]: 93.4%

Compound: CN(C)CCOc1ccccc1NC1=C(Cl)C(=O)C(Nc2ccccc2OCCN(C)C)=C(Cl)C1=O
- growth [1]: 84.7%
- growth [2]: -12.6% (active)
- growth [3]: 64.7%
- growth [4]: 53.1%
- growth [5]: 68.5%
- growth [6]: 86%
- growth [7]: 103%
- growth [8]: 101%
- growth [9]: 85.2%
- growth [10]: 92.9%
- growth [11]: 79.7%
- growth [12]: 15%
- growth [13]: 107%
- growth [14]: 93.9%
- growth [15]: 68.6%
- growth [16]: 84.3%
- growth [17]: 93.6%
- growth [18]: 95.6%
- growth [19]: -65.7% (active)
- growth [20]: 109%

Compound: CS(=O)(=O)c1nccc(-c2c(-c3cccc(OCCc4ccccc4)c3)nc3sccn23)n1
- growth [1]: 108%
- growth [2]: 95.5%
- growth [3]: 102%
- growth [4]: 93.7%
- growth [5]: 118%
- growth [6]: 106%
- growth [7]: 109%
- growth [8]: 103%
- growth [9]: 101%
- growth [10]: 114%
- growth [11]: 108%
- growth [12]: 99.7%
- growth [13]: 98.4%
- growth [14]: 92.6%
- growth [15]: 99.4%
- growth [16]: 86.9%
- growth [17]: 78.3%
- growth [18]: 85.9%
- growth [19]: 94.2%
- growth [20]: 112%

Compound: CCC(CC)n1c(C)cc(=O)n1C(CC)CC
- growth [1]: 113%
- growth [2]: 105%
- growth [3]: 142%
- growth [4]: 109%
- growth [5]: 111%
- growth [6]: 100%
- growth [7]: 100%
- growth [8]: 96.7%
- growth [9]: 106%
- growth [10]: 110%
- growth [11]: 106%
- growth [12]: 111%
- growth [13]: 95.3%
- growth [14]: 96%
- growth [15]: 105%
- growth [16]: 104%
- growth [17]: 98.4%
- growth [18]: 101%
- growth [19]: 102%
- growth [20]: 107%

Compound: O=C(N/N=C/c1cc([N+](=O)[O-])ccc1O)c1cccc2ccccc12
- growth [1]: 45.2%
- growth [2]: 30.3%
- growth [3]: 53.7%
- growth [4]: 40.9%
- growth [5]: 46.5%
- growth [6]: 39.8%
- growth [7]: 26.4%
- growth [8]: 22.9%
- growth [9]: 23.5%
- growth [10]: 34.5%
- growth [11]: 22.5%
- growth [12]: 65.9%
- growth [13]: 55%
- growth [14]: 53%
- growth [15]: 29.8%
- growth [16]: 41.4%
- growth [17]: 39.1%
- growth [18]: 9.83% (active)
- growth [19]: 9.69% (active)
- growth [20]: 50%

Compound: O=C(CSc1nnc(-c2cccnc2SCc2ccccc2)o1)Nc1nc(Cl)cc(Cl)n1
- growth [1]: 107%
- growth [2]: 92.8%
- growth [3]: 94%
- growth [4]: 92%
- growth [5]: 105%
- growth [6]: 99.7%
- growth [7]: 96.8%
- growth [8]: 101%
- growth [9]: 113%
- growth [10]: 92%
- growth [11]: 106%
- growth [12]: 110%
- growth [13]: 85.7%
- growth [14]: 106%
- growth [15]: 106%
- growth [16]: 94.5%
- growth [17]: 101%
- growth [18]: 101%
- growth [19]: 94.9%
- growth [20]: 113%

Compound: N#CC1=C(N)Oc2cc(N)ccc2C1c1cccnc1 (stereo not given)
- growth [1]: 104%
- growth [2]: 83.3%
- growth [3]: 98.6%
- growth [4]: 101%
- growth [5]: 108%
- growth [6]: 93.4%
- growth [7]: 99.7%
- growth [8]: 96.1%
- growth [9]: 109%
- growth [10]: 87.3%
- growth [11]: 95.6%
- growth [12]: 93.8%
- growth [13]: 79.3%
- growth [14]: 103%
- growth [15]: 102%
- growth [16]: 88.7%
- growth [17]: 99.3%
- growth [18]: 101%
- growth [19]: 95.1%
- growth [20]: 102%

Compound: COc1cc2c(Nc3ccc(S(N)(=O)=O)cc3)ncnc2c(OC)c1OC
- growth [1]: 107%
- growth [2]: 97.8%
- growth [3]: 95%
- growth [4]: 94.9%
- growth [5]: 109%
- growth [6]: 90.2%
- growth [7]: 105%
- growth [8]: 99.3%
- growth [9]: 94.9%
- growth [10]: 124%
- growth [11]: 98%
- growth [12]: 105%
- growth [13]: 89.5%
- growth [14]: 93.5%
- growth [15]: 96.9%
- growth [16]: 84.7%
- growth [17]: 91.4%
- growth [18]: 97.4%
- growth [19]: 99.9%
- growth [20]: 98.7%

Compound: C1CN(CC2CCC(CN3CCOCC3)O2)CCO1 (stereo not given)
- growth [1]: 111%
- growth [2]: 63.1%
- growth [3]: -4.36% (active)
- growth [4]: 118%
- growth [5]: 112%
- growth [6]: 104%
- growth [7]: 99.7%
- growth [8]: 98%
- growth [9]: 103%
- growth [10]: 95.9%
- growth [11]: 101%
- growth [12]: 102%
- growth [13]: 96.5%
- growth [14]: 105%
- growth [15]: 108%
- growth [16]: 105%
- growth [17]: 105%
- growth [18]: 106%
- growth [19]: 93.2%
- growth [20]: 105%

Compound: CC(=O)Oc1cc(OC(C)=O)c2ccccc2c1OC(C)=O
- growth [1]: 67%
- growth [2]: 70.5%
- growth [3]: 67.3%
- growth [4]: 67.7%
- growth [5]: 93.1%
- growth [6]: 87.9%
- growth [7]: 103%
- growth [8]: 100%
- growth [9]: 81.4%
- growth [10]: 84.1%
- growth [11]: 81.3%
- growth [12]: 92.9%
- growth [13]: 85.7%
- growth [14]: 93.8%
- growth [15]: 94%
- growth [16]: 62.6%
- growth [17]: 60.9%
- growth [18]: 89.9%
- growth [19]: 48.3%
- growth [20]: 99.5%

Compound: CS(=O)(=O)c1nccc(-c2c(-c3cccc(OCc4ccc(F)cc4)c3)nc3sccn23)n1
- growth [1]: -53.8% (active)
- growth [2]: 47.3%
- growth [3]: 60.4%
- growth [4]: 77.5%
- growth [5]: 79.6%
- growth [6]: 90.2%
- growth [7]: 105%
- growth [8]: 104%
- growth [9]: 17%
- growth [10]: 71.2%
- growth [11]: 59.2%
- growth [12]: 82.9%
- growth [13]: 95.9%
- growth [14]: 83.2%
- growth [15]: 96.6%
- growth [16]: 59.3%
- growth [17]: 5.39% (active)
- growth [18]: 60.1%
- growth [19]: 36.6%
- growth [20]: 62.8%

Compound: CCOC(=O)c1cc(C(=O)c2cc(OC)c(OC)c(OC)c2)n2nc(C)ccc12
- growth [1]: 21.1%
- growth [2]: 9.56% (active)
- growth [3]: 77.9%
- growth [4]: 45.8%
- growth [5]: 33.6%
- growth [6]: 56.2%
- growth [7]: 41%
- growth [8]: 15%
- growth [9]: 55.5%
- growth [10]: 21%
- growth [11]: 25.3%
- growth [12]: 8.05% (active)
- growth [13]: 47.7%
- growth [14]: 54%
- growth [15]: 19.1%
- growth [16]: 30.6%
- growth [17]: 3.09% (active)
- growth [18]: 59%
- growth [19]: 31%
- growth [20]: 70.3%

Compound: CC(C)(C)OC(=O)N1CCc2c(sc3ncnc(N/N=C/c4cccc(Br)c4)c23)C1
- growth [1]: 62.4%
- growth [2]: 19.3%
- growth [3]: 66.9%
- growth [4]: 49.9%
- growth [5]: 63.5%
- growth [6]: 63.9%
- growth [7]: 64.7%
- growth [8]: 53.3%
- growth [9]: 80.8%
- growth [10]: 43%
- growth [11]: 18.8%
- growth [12]: 47.7%
- growth [13]: 67.6%
- growth [14]: 64.7%
- growth [15]: 51%
- growth [16]: 44.4%
- growth [17]: 44.1%
- growth [18]: 43%
- growth [19]: 33.1%
- growth [20]: 75.2%

Compound: COc1cccc(-c2nc3sccn3c2-c2cccc(S(C)(=O)=O)c2)c1
- growth [1]: 110%
- growth [2]: 95.5%
- growth [3]: 129%
- growth [4]: 93.4%
- growth [5]: 84.1%
- growth [6]: 100%
- growth [7]: 94.4%
- growth [8]: 94.3%
- growth [9]: 115%
- growth [10]: 119%
- growth [11]: 95.3%
- growth [12]: 118%
- growth [13]: 95.1%
- growth [14]: 99.2%
- growth [15]: 106%
- growth [16]: 94.7%
- growth [17]: 94.8%
- growth [18]: 99.4%
- growth [19]: 88.6%
- growth [20]: 112%
